For 58 compounds, INHIBITION results are on record in ChEMBL document CHEMBL4513216, “Probing the Open Global Health Chemical Diversity Library for Multistage-Active Starting Points for Next-Generation Antimalarials” (ACS Infect Dis, 2020).

Among all 69,000 compounds or so, about 8,600 (12%) showed an effect of 50% or more. The sample holds strong results, similar compounds and a random draw of the others, so the mix is not that of the screen.

This assay has as its system Plasmodium berghei. Nature of the assay: Screen against P. berghei liver stage (PbLuc), transformed with Luciferase, at 10uM. The format is functional, HepG2. The conditions noted are these: tested at 10 uM.
On to `CC1(C)CC(N2CCN(C3CCCC3)C(CCO)C2)CC(C)(C)C1` (stereo not drawn), for which the INHIBITION is on record as -2.98%. Turning to `Cc1cc(CN2CCCC2Cn2cccn2)no1` (stereo not drawn), the INHIBITION was 9.2%. `CC(C)=CCN1C[C@@H](C(=O)O)C[C@H](C(=O)Nc2ccc(C)nc2)C1`: the INHIBITION was 28.5%.

With `O=C1CCC2(CCC(NCc3ccc4c(c3)OCO4)CC2)N1` (stereo not drawn), the INHIBITION is 30.9%.

For `CCn1cc(Cl)c(C(=O)NCc2cnn(C)c2)n1`, the INHIBITION is 3.46%.

For `CN1CC(c2n[nH]c(=O)n2-c2cccc(Cl)c2)CC1=O` (stereo not drawn), the INHIBITION turned out to be 58.9%. The figure for `CCCC(=O)N1CCN(Cc2cc(-c3ccncc3)nn2C)CC1` is 8.72%. For `Cc1noc(C)c1CN(C)C(=O)c1ccc(O)nc1`, the INHIBITION turned out to be 25.1%.

As for `CN(C)C(=O)Cn1cc(C(=O)NCCc2cccc(Cl)c2Cl)nn1`, the INHIBITION is on record as -8.4%. Regarding `COc1ccc(C(C)NCc2cnnn2C)cc1F` (stereo not drawn), the INHIBITION is on record as 36.6%. On to `CCC(c1nc(C(C)C)nn1-c1ccccn1)n1cccn1` (stereo not drawn), for which the INHIBITION is recorded as 38.8%.

For `CCn1cc(C(=O)N2CCCC(c3[nH]ncc3S(C)(=O)=O)C2)cn1` (stereo not drawn), the INHIBITION was 16.9%.

Turning to `CC(C)(N)CNS(=O)(=O)Cc1cccc2cccnc12`, the INHIBITION came to 2.66%. As to `COCCN(Cc1cccnc1)S(=O)(=O)c1cccc(F)c1F`, the INHIBITION is given as 29.4%. Take `COc1ccc(F)cc1-n1cnc(CCNC(C)=O)c1`: the INHIBITION is given as 35.1%. Regarding `CSCCN1CCN(c2nc(N)ncc2C)CC1`, the INHIBITION was determined as 19.4%. Regarding `COc1ccccc1C1(O)CCCN(C(=O)c2csc(C(C)=O)c2)C1` (stereo not drawn), the INHIBITION was 36%. Take `O=C1CC[C@@H]2[C@@H](CCN2C(=O)C2CCOCC2)N1CC1CC1`: the INHIBITION came out at 18.5%. As for `Cc1cnn(CC2CN(CC(=O)NCc3ccc(C)s3)CCO2)c1` (stereo not drawn), the INHIBITION came out at 19.4%. Consider `COCCN1CCCC(Cc2cnc(-c3c(C)nn(C)c3C)cn2)C1` (stereo not drawn), for which the INHIBITION stood at -29.9%. With `O=C(c1ccoc1)N1CCCC1C1CCN(Cc2ccccc2)CC1` (stereo not drawn), the INHIBITION stood at 51.1%.

As for `COc1cc(Cl)ccc1C(=O)NCc1nncn1C`, the INHIBITION turned out to be 52.3%. The figure for `CN1C(=O)CC(c2cnn(C)c2)C12CCN(C(=O)c1ccc[nH]1)CC2` (stereo not drawn) is 37.8%; for `COc1ccc(C(=O)NC2CC2)c(OC2CCN(C(C)CO)CC2)c1` (stereo not drawn) it is 76.6%; for `c1ccc(CCN2CCC(OCC3CCCCO3)CC2)nc1` (stereo not drawn) it is 7.24%. Consider `CC(C)c1cncnc1N1CC[C@H](N2CCOCC2)[C@H](CCCO)C1`, for which the INHIBITION is 30.5%. Regarding `Cc1nc(CN(C)C2CCN(CC3CCC3)C2)no1` (stereo not drawn), the INHIBITION was 18.2%.

As to `CN(C)[C@@H]1CCN(c2ncccn2)[C@H]1Cc1cccnc1`, the INHIBITION is reported as -31.4%. Consider `O=C(c1nc(N2CCCC2)ncc1Cl)N1CCN(Cc2ccsc2)CC1`, for which the INHIBITION turned out to be 72.1%. For `Clc1cc(CN2CCCC2Cn2cncn2)c2ncccc2c1` (stereo not drawn), the INHIBITION is given as 22.9%. For the compound `COc1ccc(-n2ncc(C(C)NC3CCOCC3)c2C)cc1` (stereo not drawn), the INHIBITION is reported as 23.7%. `CNS(=O)(=O)c1cccc(CNC(=O)c2cnn(C)c2C)c1`: the INHIBITION is recorded as 11.3%. The figure for `O=S(=O)(NCC(c1ccsc1)N1CCCCCC1)c1cccs1` (stereo not drawn) is 60%. `COCC(=O)N1CCn2c(Cn3cncn3)cnc2C1C` (stereo not drawn): the INHIBITION was 36.2%.

For `CCn1nc(C)c2ncnc(NCCn3cccn3)c21`, the INHIBITION is -15%.

In the case of `CCS(=O)(=O)N1C[C@@H](c2nnc(C)o2)C[C@H]2OCC[C@H]21`, the INHIBITION came to 18.7%. In the case of `COc1ccccc1-n1c(C)cc(CNC(=O)NC(C)C)c1C`, the INHIBITION came out at 25.1%. With `CN(c1ccc(CNc2c(Cl)cccc2C#N)cc1)S(C)(=O)=O`, the INHIBITION is given as 36.9%. To `c1cncc(CN2CCC(c3csc4nccn34)CC2)c1` belongs 3.295%; to `Cc1ccsc1CN(C)CCc1scnc1C`, 46.9%.

As for `COc1ccnc(N2CCC3(CCCN(CC4CC4)C3=O)C2)n1` (stereo not drawn), the INHIBITION came to 30.3%. The figure for `Cc1cnc(CN2CCC(N(C)Cc3nnc(C4CC4)n3C)C2)cn1` (stereo not drawn) is 27.5%; for `CCc1nc(C)c(C(=O)NCCn2nc3ccccn3c2=O)s1` it is -11%. For the compound `COc1ccc(CNC(Cc2ccsc2)c2ccc(C)cn2)cc1OC` (stereo not drawn), the INHIBITION is 44.3%.

Turning to `COc1ccc(OC)c(C2CCN(c3ccc4cc[nH]c4n3)C2)c1` (stereo not drawn), the INHIBITION is on record as 79.2%. Turning to `Cn1cnc2cc(CCC(=O)Nc3n[nH]c(C4CCCO4)n3)ccc21` (stereo not drawn), the INHIBITION is on record as 8.99%. In the case of `CCN1CCN(c2ncc(-c3cc(C)no3)c(-c3ccc(C)s3)n2)CC1`, the INHIBITION worked out at 57.4%. In the case of `Cc1ccccc1-c1noc(CN2CCOC(Cn3cccn3)C2)n1` (stereo not drawn), the INHIBITION turned out to be 23.95%. To `CN1CCO[C@@H]2CN(S(=O)(=O)c3cccs3)CC[C@@H]2C1` belongs 28.5%; to `Cc1nc(C)c(S(=O)(=O)NC(=O)c2cccs2)s1`, 22.8%. `CC(C)COc1cncc(NC(CO)c2ccco2)n1` (stereo not drawn): the INHIBITION is 45.6%. On to `COc1cccc(-c2n[nH]cc2CNC2CCN(C3CC3)CC2)c1`, for which the INHIBITION is given as 3.46%.

With `Cc1cccc(CN2C[C@@H]3COC[C@]3(CNC(=O)C3CCC3)C2)c1`, the INHIBITION is on record as 65.7%. Regarding `Cc1ccsc1C1CCCCCN1Cc1cn(C)nc1C` (stereo not drawn), the INHIBITION is 49%.

With `CC(C)(C)c1cc(NC(=O)CN2CCC(N3CCNC3=O)CC2)on1`, the INHIBITION is given as 3.73%. `Cc1ccc(CNCc2ccc(N3CCC(CO)CC3)nc2)c(C)c1`: the INHIBITION turned out to be 58.7%. Regarding `CC(NCc1cccc(NC(=O)C2CCCCC2)c1)c1cnn(C)c1` (stereo not drawn), the INHIBITION is on record as 45.4%. With `Cn1cccc1C(=O)N1CCCC2(CCN(CCN3CCCC3)C2=O)C1` (stereo not drawn), the INHIBITION is -14.9%.
